# Where two headings read alike, the source gives them in different places.
# How the values were obtained:
# AAK1 = settings: read-out: apparent Kd, n = 1
# AURKA = settings: read-out: apparent Kd, n = 1
substance,measurement,setting,value
Lestaurtinib,potency estimated from few doses,"AAK1; compound concentrations:100 nM and 1000 nM (sheet 'Lestaurtinib' of Supplementary Table 1),run:Lestaurtinib_02606_R2,Plate:MR019",0.0737 µM
same,potency estimated from few doses,"AAK1; compound concentrations:100 nM and 1000 nM (sheet 'Lestaurtinib' of Supplementary Table 1),run:Lestaurtinib_02624_R1,Plate:MR020",0.052 µM
same,potency estimated from few doses,"AAK1; compound concentrations:100 nM and 1000 nM (sheet 'Lestaurtinib' of Supplementary Table 1),run:Lestaurtinib_02624_R2,Plate:MR020",0.0666 µM
same,potency estimated from few doses,"AAK1; compound concentrations:100 nM and 1000 nM (sheet 'Lestaurtinib' of Supplementary Table 1),run:Lestaurtinib_02624_R3,Plate:MR020",0.0698 µM
same,potency estimated from few doses,"AAK1; compound concentrations:100 nM and 1000 nM (sheet 'Lestaurtinib' of Supplementary Table 1),run:Lestaurtinib_02724_R1,Plate:MR021",0.0694 µM
same,potency estimated from few doses,"AAK1; compound concentrations:100 nM and 1000 nM (sheet 'Lestaurtinib' of Supplementary Table 1),run:Lestaurtinib_02741_R2,Plate:MR023",0.113 µM
same,potency estimated from few doses,"AAK1; compound concentrations:100 nM and 1000 nM (sheet 'Lestaurtinib' of Supplementary Table 1),run:Lestaurtinib_02741_R3,Plate:MR023",0.0897 µM
same,potency estimated from few doses,"AAK1; compound concentrations:100 nM and 1000 nM (sheet 'Lestaurtinib' of Supplementary Table 1),run:Lestaurtinib_02748_R1,Plate:MR024",0.0643 µM
same,potency estimated from few doses,"AAK1; compound concentrations:100 nM and 1000 nM (sheet 'Lestaurtinib' of Supplementary Table 1),run:Lestaurtinib_02748_R2,Plate:MR024",0.0538 µM
same,potency estimated from few doses,"AAK1; compound concentrations:100 nM and 1000 nM (sheet 'Lestaurtinib' of Supplementary Table 1),run:Lestaurtinib_02748_R3,Plate:MR024",0.0687 µM
same,potency estimated from few doses,"AAK1; compound concentrations:100 nM and 1000 nM (sheet 'Lestaurtinib' of Supplementary Table 1),run:Lestaurtinib_02752_R1,Plate:MR025",0.0986 µM
same,potency estimated from few doses,"AAK1; compound concentrations:100 nM and 1000 nM (sheet 'Lestaurtinib' of Supplementary Table 1),run:Lestaurtinib_02765_R3,Plate:MR026",0.0845 µM
same,potency estimated from few doses,"AAK1; compound concentrations:100 nM and 1000 nM (sheet 'Lestaurtinib' of Supplementary Table 1),run:Lestaurtinib_02766_R1,Plate:MR027",0.055 µM
same,potency estimated from few doses,"AAK1; compound concentrations:100 nM and 1000 nM (sheet 'Lestaurtinib' of Supplementary Table 1),run:Lestaurtinib_02768_R3,Plate:MR028",0.0801 µM
same,potency estimated from few doses,"AAK1; compound concentrations:100 nM and 1000 nM (sheet 'Lestaurtinib' of Supplementary Table 1),run:Lestaurtinib_02795_R1,Plate:MR022",0.0814 µM
same,potency estimated from few doses,"AAK1; compound concentrations:100 nM and 1000 nM (sheet 'Lestaurtinib' of Supplementary Table 1),run:Lestaurtinib_02795_R3,Plate:MR022",0.154 µM
same,potency estimated from few doses,"AAK1; compound concentrations:100 nM and 1000 nM (sheet 'Lestaurtinib' of Supplementary Table 1),run:Lestaurtinib_02802_R1,Plate:MR029",0.0679 µM
same,potency estimated from few doses,"AAK1; compound concentrations:100 nM and 1000 nM (sheet 'Lestaurtinib' of Supplementary Table 1),run:Lestaurtinib_02802_R2,Plate:MR029",0.0507 µM
same,potency estimated from few doses,"AAK1; compound concentrations:100 nM and 1000 nM (sheet 'Lestaurtinib' of Supplementary Table 1),run:Lestaurtinib_02896_R1,Plate:MR030",0.0737 µM
same,potency estimated from few doses,"AAK1; compound concentrations:100 nM and 1000 nM (sheet 'Lestaurtinib' of Supplementary Table 1),run:Lestaurtinib_02896_R3,Plate:MR030",0.0713 µM
same,potency estimated from few doses,"AAK1; compound concentrations:100 nM and 1000 nM (sheet 'Lestaurtinib' of Supplementary Table 1),run:Lestaurtinib_03172_R2,Plate:MR031",0.056 µM
same,potency estimated from few doses,"AAK1; compound concentrations:100 nM and 1000 nM (sheet 'Lestaurtinib' of Supplementary Table 1),run:Lestaurtinib_03172_R3,Plate:MR031",0.0668 µM
same,potency estimated from few doses,"AAK1; compound concentrations:100 nM and 1000 nM (sheet 'Lestaurtinib' of Supplementary Table 1),run:Lestaurtinib_03252_R1,Plate:MR032",0.0963 µM
same,potency estimated from few doses,"AAK1; compound concentrations:100 nM and 1000 nM (sheet 'Lestaurtinib' of Supplementary Table 1),run:Lestaurtinib_03260_R1,Plate:MR033",0.0731 µM
same,potency estimated from few doses,"AAK1; compound concentrations:100 nM and 1000 nM (sheet 'Lestaurtinib' of Supplementary Table 1),run:Lestaurtinib_03260_R2,Plate:MR033",0.0778 µM
same,potency estimated from few doses,"AURKA; compound concentrations:100 nM and 1000 nM (sheet 'Lestaurtinib' of Supplementary Table 1),run:Lestaurtinib_02339_R1,Plate:MR001",0.02 µM
same,potency estimated from few doses,"AURKA; compound concentrations:100 nM and 1000 nM (sheet 'Lestaurtinib' of Supplementary Table 1),run:Lestaurtinib_02339_R2,Plate:MR001",0.018 µM
same,potency estimated from few doses,"AURKA; compound concentrations:100 nM and 1000 nM (sheet 'Lestaurtinib' of Supplementary Table 1),run:Lestaurtinib_02339_R3,Plate:MR001",0.0184 µM
same,potency estimated from few doses,"AURKA; compound concentrations:100 nM and 1000 nM (sheet 'Lestaurtinib' of Supplementary Table 1),run:Lestaurtinib_02364_R2,Plate:MR002",0.0213 µM
same,potency estimated from few doses,"AURKA; compound concentrations:100 nM and 1000 nM (sheet 'Lestaurtinib' of Supplementary Table 1),run:Lestaurtinib_02367_R1,Plate:MR003",0.0163 µM
same,potency estimated from few doses,"AURKA; compound concentrations:100 nM and 1000 nM (sheet 'Lestaurtinib' of Supplementary Table 1),run:Lestaurtinib_02367_R2,Plate:MR003",0.0184 µM
same,potency estimated from few doses,"AURKA; compound concentrations:100 nM and 1000 nM (sheet 'Lestaurtinib' of Supplementary Table 1),run:Lestaurtinib_02367_R3,Plate:MR003",0.0181 µM
same,potency estimated from few doses,"AURKA; compound concentrations:100 nM and 1000 nM (sheet 'Lestaurtinib' of Supplementary Table 1),run:Lestaurtinib_02381_R3,Plate:MR004",0.0175 µM
same,potency estimated from few doses,"AURKA; compound concentrations:100 nM and 1000 nM (sheet 'Lestaurtinib' of Supplementary Table 1),run:Lestaurtinib_02407_R1,Plate:MR005",0.0163 µM
same,potency estimated from few doses,"AURKA; compound concentrations:100 nM and 1000 nM (sheet 'Lestaurtinib' of Supplementary Table 1),run:Lestaurtinib_02407_R2,Plate:MR005",0.0183 µM
same,potency estimated from few doses,"AURKA; compound concentrations:100 nM and 1000 nM (sheet 'Lestaurtinib' of Supplementary Table 1),run:Lestaurtinib_02407_R3,Plate:MR005",0.0182 µM
same,potency estimated from few doses,"AURKA; compound concentrations:100 nM and 1000 nM (sheet 'Lestaurtinib' of Supplementary Table 1),run:Lestaurtinib_02422_R1,Plate:MR006",0.0153 µM
same,potency estimated from few doses,"AURKA; compound concentrations:100 nM and 1000 nM (sheet 'Lestaurtinib' of Supplementary Table 1),run:Lestaurtinib_02422_R2,Plate:MR006",0.0074 µM
same,potency estimated from few doses,"AURKA; compound concentrations:100 nM and 1000 nM (sheet 'Lestaurtinib' of Supplementary Table 1),run:Lestaurtinib_02437_R1,Plate:MR007",0.0209 µM
same,potency estimated from few doses,"AURKA; compound concentrations:100 nM and 1000 nM (sheet 'Lestaurtinib' of Supplementary Table 1),run:Lestaurtinib_02437_R2,Plate:MR007",0.0218 µM
same,potency estimated from few doses,"AURKA; compound concentrations:100 nM and 1000 nM (sheet 'Lestaurtinib' of Supplementary Table 1),run:Lestaurtinib_02437_R3,Plate:MR007",0.00354 µM
same,potency estimated from few doses,"AURKA; compound concentrations:100 nM and 1000 nM (sheet 'Lestaurtinib' of Supplementary Table 1),run:Lestaurtinib_02438_R1,Plate:MR008",0.0154 µM
